Test [1] is described as follows: NCI Yeast Anticancer Drug Screen. Data for the rad50 strain (AID 155).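 Also: 0% = growth of vehicle-only cultures of the same strain.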 The conditions noted are these: S. cerevisiae rad50 strain growth inhibition; at 50.0 µM; stronger effect = higher value. The gist of the method:
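Genetically altered yeast (DNA repair pathway); compound treatment; growth inhibition vs vehicle ctrl.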

The nature of test [2]: NCI Yeast Anticancer Drug Screen. Data for the mec2-1 strain (AID 157). As to conditions: S. cerevisiae mec2-1 strain, at 50.0 µM, stronger effect = higher value. The gist of the method: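 Compounds were applied to mec2-1 yeast cells. Their growth was then compared with that of vehicle-treated cultures to give growth inhibition.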
Test [3] is described as follows: NCI Yeast Anticancer Drug Screen. Data for the sgs1 mgt1 strain (AID 161).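 Also: 0% = growth of cultures given vehicle only.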 The conditions noted are these: S. cerevisiae sgs1 mgt1 strain, at 50.0 µM, stronger effect = higher value. An outline of the steps:
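This yeast growth screen uses a strain with defined DNA-repair lesions; compound-treated growth is compared with vehicle-treated growth.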

Test [4] is described as follows: NCI Yeast Anticancer Drug Screen. Data for the cln2 rad14 strain (AID 165).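 Also: 0% = growth equal to vehicle treated cultures.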 As to conditions: S. cerevisiae cln2 rad14 strain, at 50.0 µM, stronger effect = higher value. The gist of the method:
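Strain: cln2 rad14 yeast, altered in cell cycle control and DNA damage repair. Read-out: growth inhibition vs vehicle.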

Test [5] can be described thus: NCI Yeast Anticancer Drug Screen. Data for the bub3 strain (AID 167). As to conditions: S. cerevisiae bub3 mutant strain, at 50.0 µM, stronger effect = higher value. The gist of the method: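 Yeast carrying a defined mutation is treated with each compound, and growth is compared with that of vehicle-exposed cells to give inhibition.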
Test [6] in a line: NCI Yeast Anticancer Drug Screen. Data for the mlh1 rad18 strain (AID 175). The conditions noted are these: S. cerevisiae mlh1 rad18 strain growth inhibition; at 50.0 µM; stronger effect = higher value. The gist of the method: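 A repair-deficient yeast strain is exposed to test compound, and growth is scored relative to vehicle-treated controls.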

Growth inhibition data for 37 compounds are collected here from PubChem BioAssay (NCI).

About 79,000 compounds went through this panel and 15% of them were active in at least one assay; those are over-represented in the sample as a whole. Values without a mark were called inactive. The source made the active and inactive calls. Rule as the data show it: active = growth inhibition above about 70%; inactive = the rest.

`Cc1cnc(Sc2ncccn2)c([N+](=O)[O-])c1`: the growth inhibition is -7.05% in test [1]; -15% in test [2]; -2.1% in test [3]; -28.4% in test [4]; -31.1% in test [5]; -17.9% in test [6].
Consider `CCCCOC(=O)C(N)Cc1ccccc1` (configuration not stated), for which the growth inhibition in test [1] is -20.4%; in test [2], -2.3%; in test [3] it was -5.65%; in test [4], -44.5%; in test [5], 23.6%; in test [6], -22.2%.
For the compound `CCOC(=O)C1(N)CC1`, the growth inhibition in test [1] was 4.65%; in test [2], 7.1%; in test [3] it was 2.8%; in test [4], -10%; in test [5], -11.4%; in test [6] it was 17.2%.
Take `CCN(CCO)C(=O)C1(c2ccccc2)CCCCC1`: the growth inhibition in test [1] is 11.8%; in test [2] it was -9.7%; in test [3], 9.35%; in test [4] it was 28%; in test [5], 18.4%; in test [6], -1.4%.
Regarding `COc1cc2c(cc1OC)C(=O)/C(=C/c1ccc(N(C)C)cc1)CC2`, the growth inhibition in test [1] was -39.5%; in test [2] it was -58%; in test [3], -28.9%; in test [4], -63.7%; in test [5] it was -7.2%; in test [6], -39.8%.
Take `CCCCCCCCC(O)C(O)CCCCCCCCOC(=O)CCCCCCCCCCC(O)CCCCCC` (configuration not stated): the growth inhibition in test [1] was 13.1%; in test [2], -8.65%; in test [3], -1.55%; in test [4] it was -9.7%; in test [5], -2.1%; in test [6] it was 18.4%.
On to `Nc1ccccc1C(=O)ONC(=O)c1ccccc1`, for which the growth inhibition is 99.5% (active) in test [1]; 99.6% (active) in test [2]; 99.5% (active) in test [3]; 99% (active) in test [4]; 99.3% (active) in test [5]; 99.3% (active) in test [6].
For `CS(=O)(=O)OC[C@H](NC(=O)c1ccccc1)[C@H](COS(C)(=O)=O)NC(=O)c1ccccc1`, the growth inhibition is 6.5% in test [1]; 9.3% in test [2]; 18.4% in test [3]; 9.9% in test [4]; -9.85% in test [5]; 15.3% in test [6].
Regarding `O=C1CSC(/C(=C/c2ccccc2)c2nc3ccccc3[nH]2)=N1`, the growth inhibition in test [1] was 6.65%; in test [2], -1.75%; in test [3], 0.15%; in test [4] it was 16.2%; in test [5], -1.6%; in test [6], -0.25%.
In the case of `CC(C)C1CCC2(C)C(CCC3C4(C)CCCC32OC4)C1` (configuration not stated), the growth inhibition was -20.5% in test [1]; 1.35% in test [2]; 0.75% in test [3]; -25.1% in test [4]; 48% in test [5]; 11.4% in test [6].
Turning to `CN1CCC(O)(/C=C\C2(O)CCN(C)CC2)CC1`, the growth inhibition was -10.9% in test [1]; 21.7% in test [2]; 20.1% in test [3]; -3.95% in test [4]; 3.65% in test [5]; -22.1% in test [6].
With `CCCCCCCCSCCCC(=O)O`, the growth inhibition in test [1] was -16.9%; in test [2] it was -22.8%; in test [3], -10.8%; in test [4], -11.3%; in test [5], -27.7%; in test [6], -29.2%.
Turning to `O=C(C#Cc1ccccc1)[O][Sn]([c]1ccccc1)([c]1ccccc1)[c]1ccccc1`, the growth inhibition in test [1] was 99% (active); in test [2], 99.2% (active); in test [3], 99.4% (active); in test [4] it was 99.2% (active); in test [5], 99.1% (active); in test [6], 99.2% (active).
As to `CN(C)Cc1[nH]c2ccccc2c1Sc1ccccc1`, the growth inhibition in test [1] is 0.85%; in test [2], 2.4%; in test [3] it was 24.6%; in test [4], 6.2%; in test [5], -27.9%; in test [6] it was 30.8%.
With `CC(C)(C)NC1=NCCNC(c2ccccc2)=C1`, the growth inhibition in test [1] is -33.5%; in test [2], -52.2%; in test [3] it was -19.4%; in test [4] it was -4.65%; in test [5], -30.8%; in test [6], -23.9%.
Take `COc1cc(CNC(=O)CCCCCCCCCCSSCCCCCCCCCCC(=O)NCc2ccc(O)c(OC)c2)ccc1O`: the growth inhibition in test [1] was -20.4%; in test [2], -32.8%; in test [3], -22.9%; in test [4], 5.9%; in test [5] it was -13.3%; in test [6] it was -24.8%.
With `CC1(C)C2CC[C@]3(C)C(C(=O)C=C4[C@@H]5C[C@@](C)(C(=O)O)CC[C@]5(C)CCC43C)[C@@]2(C)CC[C@@H]1OC1OC(C(=O)O)C(O)C(O)C1OC1OC(C(=O)O)C(O)C(O)C1O` (some centres not stated) (tested in a mixture with another compound), the growth inhibition in test [1] is 5.65%; in test [2] it was -2.45%; in test [3] it was 2.7%; in test [4], -12.2%; in test [5] it was -3.55%; in test [6], -0.35%.
On to `Cc1c(C(=O)CC(=O)C(=O)Nc2c(C(C)C)cccc2C(C)C)[n+](=O)c2ccccc2n1[O-]`, for which the growth inhibition in test [1] is 35.6%; in test [2], 39.5%; in test [3], 22.2%; in test [4], 40.5%; in test [5], 29.8%; in test [6] it was 36%.
In the case of `CC1(Br)CC2=C(CC1(C)Br)C(=O)C(c1ccccc1)=C(c1ccccc1)C2=O` (configuration not stated), the growth inhibition in test [1] is 9.25%; in test [2], 17.1%; in test [3] it was 39.2%; in test [4], 25%; in test [5] it was 12.3%; in test [6] it was 23.4%.
Take `CN=S(=O)(OC/C=C/COS(=O)(=NC)c1ccc(C)cc1)c1ccc(C)cc1` (configuration not stated): the growth inhibition in test [1] was -17.9%; in test [2], -21.9%; in test [3], -24.1%; in test [4] it was -8.55%; in test [5] it was -10.4%; in test [6], -26.3%.
As for `O=CNc1ccc(-c2ccc(NC=O)cc2)cc1`, the growth inhibition is 27.6% in test [1]; 4.5% in test [2]; 7.75% in test [3]; 13.1% in test [4]; -12.8% in test [5]; -6.4% in test [6].
Take `CC1=C(C(=O)Nc2ccc(C)cc2)C(c2cccc([N+](=O)[O-])c2)C(C(=O)Nc2ccc(C)cc2)=C(C)N1`: the growth inhibition in test [1] is 14.9%; in test [2], 24.3%; in test [3], 22.5%; in test [4], 13.8%; in test [5] it was 41%; in test [6], 4.35%.
On to `CC(=O)OC12c3ccccc3C(c3ccccc31)C1C(=O)N(c3ccccn3)C(=O)C12` (configuration not stated), for which the growth inhibition in test [1] was -23.6%; in test [2] it was -7.4%; in test [3], 5.9%; in test [4], 3.35%; in test [5] it was 9.9%; in test [6] it was 5.6%.
For `CC(=O)C1CCC(C)(O)CC1=O` (configuration not stated), the growth inhibition is -0.6% in test [1]; -18% in test [2]; -14.5% in test [3]; -9.35% in test [4]; -8.4% in test [5]; -3.65% in test [6].
Take `O=C(O)c1cc(-c2ccccc2Cl)nc2ccccc12`: the growth inhibition is 10.7% in test [1]; -6.55% in test [2]; -8.3% in test [3]; -10.7% in test [4]; 19.8% in test [5]; 0.45% in test [6].
Turning to `CC(=O)Nc1ccc(C2C(C(=O)Nc3ccccc3)=C(C)NC(C)=C2C(=O)Nc2ccccc2)cc1`, the growth inhibition in test [1] was 17.1%; in test [2], -2.6%; in test [3], 12.7%; in test [4], 11.2%; in test [5], 32.5%; in test [6], -2.2%.
With `Cc1c(-c2ccccc2)noc1-n1nnc2ccccc2c1=O`, the growth inhibition in test [1] was -7.45%; in test [2], 29.6%; in test [3], 11.4%; in test [4], -42.8%; in test [5], 48.4%; in test [6] it was 9.05%.
Consider `COc1ccc2nc(NC(=O)Nc3ccc(Cc4ccc(NC(=O)Nc5nc6ccc(OC)cc6s5)cc4)cc3)sc2c1`, for which the growth inhibition in test [1] was -14.4%; in test [2], -19.6%; in test [3], -10.3%; in test [4], 10.3%; in test [5], -8.65%; in test [6], -12%.
Take `CN(c1ccccc1)S(=O)(=O)c1ccc([N+](=O)[O-])cc1`: the growth inhibition in test [1] is -13.4%; in test [2] it was -52.7%; in test [3], 6.75%; in test [4], -7.1%; in test [5], 21.8%; in test [6], -5.45%.
In the case of `O=C(NCCCCCCCCCNC(=O)C12CC3CC(CC(C3)C1)C2)C12CC3CC(CC(C3)C1)C2`, the growth inhibition in test [1] is 23.2%; in test [2], 9.2%; in test [3], 21.7%; in test [4], 29.5%; in test [5], -1.55%; in test [6], 28.4%.
As for `CCCCCCCC1CC(OCC)OC(CCCCCCC)O1` (configuration not stated), the growth inhibition was -1.8% in test [1]; -15.1% in test [2]; -6.95% in test [3]; -8.2% in test [4]; -2.25% in test [5]; -18.4% in test [6].
`O=S(=O)(O)CCNC(=S)C(=S)NCCS(=O)(=O)O`: the growth inhibition in test [1] is 29.1%; in test [2] it was 14.2%; in test [3] it was 7.75%; in test [4], 6.2%; in test [5], 8.7%; in test [6] it was 5.7%.
Turning to `COC1(OC)C(N(C)C)=C(Cl)C(=O)/C1=C/C=O`, the growth inhibition in test [1] was 7.75%; in test [2], -10.7%; in test [3] it was -16.9%; in test [4], -6.65%; in test [5], 13.8%; in test [6], -16.4%.
As to `CCCC(CN1CCCCC1)C(OC(=O)c1ccc(N)cc1)C(F)(F)F` (configuration not stated), the growth inhibition in test [1] is -14.2%; in test [2], -13.7%; in test [3] it was 24.1%; in test [4], -30.8%; in test [5], 67.5%; in test [6], 22.4%.
`C1=C(c2ccccc2)CC(c2ccc(-c3ccccc3)cc2)=C1`: the growth inhibition in test [1] was 6.9%; in test [2], 1.15%; in test [3], 1.55%; in test [4] it was -27.6%; in test [5], -10.2%; in test [6] it was 16.4%.
Turning to `CN1C(=O)N/C(=C\c2ccc(S(=O)(=O)N/N=C/c3ccccc3)cc2)C1=O`, the growth inhibition was 16.4% in test [1]; 44.9% in test [2]; 20.1% in test [3]; -2.55% in test [4]; 2.75% in test [5]; 39.9% in test [6].
In the case of `CC1CCCN(C(=O)/C=C/c2ccccc2)C1` (configuration not stated), the growth inhibition was 9.25% in test [1]; -19.2% in test [2]; -6.45% in test [3]; -45.8% in test [4]; 6.3% in test [5]; -3.8% in test [6].
